The results in this text go back to paper PMC12136788.

In all, about 5,800 sequences were measured (“enrichment r”: median about 0.68, highest 2% from about 11 on). This is one part of a sample in which the highest values are shown more often than they occur.

Sequences and labels used below:
B1: ENSG00000114439:stop:overlap|stop_codon|ENSG00000114439|stop_codon|NA|stop_codon (ssRNA)
RNA: GGGAGUUCUACAGUCCGACGAUCUUCAUUGUAAAACAUUGUGCUUUACCUACUACCCUAGCCUUGUCUUUACCGAGGGAUGCUAGUGAGUCCAAGUGGUGGAAAAUAUAGACUGCAAACAAGUGCUUGUUGCCCCACACGGCCCAACAGAGGAUUGAGCAUCA
B2: ENSG00000117906:stop:overlap|stop_codon|ENSG00000117906|stop_codon|NA|stop_codon (ssRNA)
RNA: GGGAGUUCUACAGUCCGACGAUCAGUCCUUUAGGAAGCAUCAAUGUGGAGGUUUGGGGCUCCAUCCUCAGAGCCAGUCUGCUUAGCUUCACAUUUAGCUCCAGCACUUCACGGUUGUGUAACUUUGGCUUCACUUAAAGGACACAACAGAGGAUUGAGCAUCA
B3: chr12:104348774:104348848:+|3pUTR|ENSG00000198431|msi1_unk|total|mutant (ssRNA)
RNA: GGGAGUUCUACAGUCCGACGAUCCGUUGUCAAGUUUUCCCGGGUUGAAUUUUUUUCUUUUUUCUCCAUGGUGUUAAUGAUAUCCGAGAUGAAAAACGUCCGCAGUUGAUUUUUGUCCAAAAGCAAGUCAUGGCCCGAGUAUCCCAACAGAGGAUUGAGCAUCA
B4: chr10:62094764:62094865:+|3pUTR|ENSG00000150347|msi1|FALSE|unique (ssRNA)
RNA: GGGAGUUCUACAGUCCGACGAUCGAUGAACUCCCCAACCCACUGUGCCCCUCCCGCAACACUACCAGUAGACUUUAGAACCAUAGUUAACUAAGUCUUUUACCUCUGAGAUACUUAAUUCUGGGAAAAUUGGUGACAAUUUUCCAACAGAGGAUUGAGCAUCA
B5: chr4:65323451:65323552:-|3pUTR|ENSG00000145242|msi1|FALSE|unique (ssRNA)
RNA: GGGAGUUCUACAGUCCGACGAUCAUCAAGAAAAAGUACAAUACAGGGUGUAUAUUUAUUUUUUGUGUUAUAAAGUUUACUUUUAGUUGCUCUUCUAGAGAUUAUUAGGUAAUAAAUGUGUAUAUACUGUAUAAUUUGCAAUAUCAACAGAGGAUUGAGCAUCA
B6: chr18:55223968:55224079:-|3pUTR|ENSG00000196628|unk|FALSE|unique (ssRNA)
RNA: GGGAGUUCUACAGUCCGACGAUCUAUAAAGCUUUGUUUGUCUAGUGCUCUUUUGCUAUAAAAUAGACUGUAGUACACCCUAGUAGGAAAAAAAAAAAACUAAAUUUAAAAAUAAAAAAUAUAUUUGGCUUAUUUUUCGCAGGACAACAGAGGAUUGAGCAUCA
B7: chr16:21983864:21984660:-|three_prime_utr|ENSG00000155714|control|control|control (ssRNA)
RNA: GGGAGUUCUACAGUCCGACGAUCAAAGAAAAUUGAGCUGGCAAAAGAUGAAUCUUUCACAAGCAGUGAUGAUAAUGAAAAUGUAGAUUUAGAUAAAAGACUUCAAUAUUAUAGAUAUCCGUGGUCAACUGUGCAUCACCCUGCCAACAGAGGAUUGAGCAUCA
B8: chr15:100649042:100649144:+|3pUTR|ENSG00000183475|unk|FALSE|unique (ssRNA)
RNA: GGGAGUUCUACAGUCCGACGAUCUACCUCUGCUUUUCUUUUGCUGUGCUCUUGUUUUUAACUUAUUUUUUUUUUAACAACUGUAGUACACUACCCUGAGACACUGCAUCUCGAUUUCUAUCUCUAGUUAGAGUUGUACUUUUACAACAGAGGAUUGAGCAUCA
B9: chr22:49888080:49888186:+|3pUTR|ENSG00000100426|unk|FALSE|unique (ssRNA)
RNA: GGGAGUUCUACAGUCCGACGAUCUGGCUUAUUAACAGGGAAGAAGCUUGUUAUAUUCCAGUUGUAAGAAUAGCCUUAGUGUUUAGAUUUUUUUAUGAUAGGGAAGAUGCGGCCAUCACUGGGAUAUUUUCAAAUCCCAAGGACCAACAGAGGAUUGAGCAUCA
B10: chr18:54155150:54155251:-|3pUTR|ENSG00000134046|unk|FALSE|unique (ssRNA)
RNA: GGGAGUUCUACAGUCCGACGAUCUUUCCACUGGCUUUUGCCUGUAAGAAAAAAAAUGUACCCGAGCACAUAGAGCUUUUUAAUAGCACUAACCAAUGCCUUUUUAGAUGUAUUUUUGAUGUAUAUAUCUAUUAUUCAAAAAAUCAACAGAGGAUUGAGCAUCA
B11: chr18:68676332:68676434:-|3pUTR|ENSG00000166479|msi1_unk|FALSE|overlapping (ssRNA)
RNA: GGGAGUUCUACAGUCCGACGAUCAUCAAGAUUAUGAGGUUAAAAAUAAUGUGGUUUUAUAUAGCAUAGUGGUUUUAUUUUGUUAGUUAUUUUUAAAGGAGAAGAAAUGUUACUUUUUAACUUUAUACUCAGUUGCAUUAUCAUCAACAGAGGAUUGAGCAUCA
B12: chr3:98797553:98797658:-|3pUTR|ENSG00000057019|msi1|FALSE|unique (ssRNA)
RNA: GGGAGUUCUACAGUCCGACGAUCAUUUCAUUCAUUGAAGAAUCAAUACAUAUUUUGUUUCAAAAUGUUUGAAACAAAAGACAUAGAUGGUAGACUUUUAUUAAAACAUAUAUGGAUGUGGAAAGCACAUAUAUUAAUGCAGUCCAACAGAGGAUUGAGCAUCA
B13: chr1:42278343:42278454:-|CDS|ENSG00000198815|unk|FALSE|bound_elsewhere (ssRNA)
RNA: GGGAGUUCUACAGUCCGACGAUCAAAAAGAAAAUGACUUUAAGUGAAAUUUAUCAGUGGAUUUGUGAUAACUUCCCAUAUUAUAGAGAGGCUGGCAGUGGUUGGAAGGUAAGGAUUUUAUUUAAAUUAUUACUUUUAUGAAGUCAACAGAGGAUUGAGCAUCA
B14: chrX:115010634:115010735:-|CDS|ENSG00000123496|msi1|FALSE|unique (ssRNA)
RNA: GGGAGUUCUACAGUCCGACGAUCUGGAUCAUCAGAGAACAAGCCUAUCAGAUCCAGUUAUUUCACUUUUCAGCUUCAAAAUAUAGGUGAUGUAAACCAACAAACAACUUCAAAUUCAUUGUUUCUAGUUUAGGCCAUUUACAACAACAGAGGAUUGAGCAUCA
B15: chr2:99394746:99394872:+|CDS|ENSG00000158417|unk|FALSE|unique (ssRNA)
RNA: GGGAGUUCUACAGUCCGACGAUCGAUGUGAGAAUUGAACGAGAUGCACAAGAAAUGGCUGAUAGUUUAGGAGUUAGAAUUUUUAGUGCAGAAAUUAUUUAUCAUUUAUUUGAUGCCUUUACAAAAUAUAGACAAGACUACAAGCAACAGAGGAUUGAGCAUCA
B16: chr12:95514132:95514176:+|3pUTR|ENSG00000111142|msi1_unk|FALSE|overlapping (ssRNA)
RNA: GGGAGUUCUACAGUCCGACGAUCCUUUUAAAUGCUAACUGUUUUUCCCCUUCCUGUCUAGGAAAAUGCUAUAAAGCUCAAAUUAGUUAGGAAUGACUUAUACGUUUUGUUUUGAAUACCUAAGAGAUACUUUUUGGAUAUUUACAACAGAGGAUUGAGCAUCA

For the test, the target named is T1, UNK ZnF1-6 (called full-length) (human, UniProt Q9C0B0 30-357).
T1 sequence: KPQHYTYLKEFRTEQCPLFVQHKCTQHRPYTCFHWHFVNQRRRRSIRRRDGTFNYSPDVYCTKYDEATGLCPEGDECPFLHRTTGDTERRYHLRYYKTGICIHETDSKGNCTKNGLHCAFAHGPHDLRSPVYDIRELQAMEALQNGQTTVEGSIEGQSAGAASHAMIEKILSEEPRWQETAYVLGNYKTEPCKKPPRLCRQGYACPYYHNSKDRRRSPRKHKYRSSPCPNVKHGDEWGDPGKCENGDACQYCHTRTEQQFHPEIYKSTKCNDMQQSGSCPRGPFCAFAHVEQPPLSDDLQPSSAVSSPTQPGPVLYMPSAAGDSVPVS
The test is described as follows: nsRBNS (natural sequence RNA bind-n-seq); RBNS binding buffer (assumed for nsRBNS): 25 mM Tris pH 7.5, 150 mM KCl, 3 mM MgCl2, 0.01% Triton X-100, 500 ug/ml BSA, 20 U/ml SUPERase-In, 4 C; UNK is unkempt and MSI1 is Musashi-1; names of the RNAs are library labels; protein concentration not given here; high values mean tight binding.
B1 showed a binding signal of 0.604 enrichment R.
In the case of B2, the binding signal was 0.657 enrichment R.
As for B3, the figure is 0.359 enrichment R; as for B4, 3.7 enrichment R; as for B5, 3.94 enrichment R.
Regarding B6, the binding signal was 39.5 enrichment R.
Molecule B7 showed a binding signal of 2.22 enrichment R.
As to B8, the binding signal was 5.29 enrichment R.
As for B9, the figure is 11.3 enrichment R.
B10 registered a binding signal of 5.14 enrichment R.
The molecule B11 registered a binding signal of 48.4 enrichment R.
Regarding B12, the binding signal is 1.11 enrichment R.
As for B13, the figure is 3.38 enrichment R; as for B14, 0.759 enrichment R.
In the case of B15 it was 15.9 enrichment R; in that of B16, 2.63 enrichment R.
